# This excerpt belongs to a sample that is enriched for hits.
# Pf Dd2 inh: blocks in vitro growth of P. falciparum Dd2; P. falciparum Dd2 growth, SYBR Green, 72 h; Potency, µM (series often up to 28.9 µM), for the others: at the top dose activity, negative = inhibition, actives largely listed as inhibitors; 120,000 tested, 4.3% active; AID 1347417; active means well fitted inhibition curve with a large enough effect;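 further: plate controls were DMSO vehicle for no effect and reference drug for full effect; nearly all actives have a fitted effect of over 65% in size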
#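 Infected erythrocytes (Dd2, 0.3% parasitemia, 2.5% hematocrit final) are added to compound in RPMI-1640/Albumax II medium, grown 72 h at 37C in low oxygen, then lysed with saponin/Triton-X containing SYBR Green and read by fluorescence.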
# * marks the source's active call; other numbers are inactive results; i = inactive; [ ] = dose if it differs, or a comment. Potency means the concentration at half of the fitted maximal effect.
SMILES,Pf Dd2 inh
COC(=O)CC1Oc2ccc(F)cc2-n2cc(-c3ccc(Cl)cc3)nc21 (centres undefined),11µM*
Cc1cccc(NC(=O)CSc2nc3c([nH]c4ccccc43)c(=O)n2C)c1C,15%
Cc1c(-c2ccccc2F)[nH]c2ccc(CNC(=O)CCN3CCCO3)cc12,i
COc1cccc2ccc(-c3c(-c4ccccc4)ncn3CCNC(C)=O)nc12,-28%
CSc1ccc(-c2cccc(CN)c2)cc1,10µM*
O=C(NCc1cccnc1)c1c(OCC2CC2)cc(=O)n2c1CCCCC2,-10%
CCn1ncc(CN2CCCN(Cc3ccncc3)C(c3ccccc3)CC(=O)NCC2)c1C (centres undefined),-4%
CNC(=O)c1cc(Nc2nnc(-c3ccc(O)cc3)c3ccccc23)ccc1OC,i
CCCN1CCN(C(=O)Cn2ncc3c4ccccc4n(Cc4cccc(Cl)c4)c3c2=O)CC1,11µM*
COCCNC(=O)[C@@H]1C[C@@H](O)CN1C1CCN(C(=O)C(C)C)CC1,4%
CCc1nn(-c2ccc(OC)cc2)c(Oc2ccccc2F)c1CCC(=O)N(CC)CC,i
NC(=O)CO[C@@H]1CO[C@H]2[C@@H]1OC[C@@H]2NC(=O)c1ccc(C(F)(F)F)cc1,11%[44.1 µM]
CCc1nc(-c2c3n(c(=O)n(CC(=O)Nc4ccccc4C)c2=O)CCCCC3)no1,-7%
Cc1ccc(C(=O)NC2CCCN(c3cc(-c4ccc(Cl)cc4)[nH]n3)C2)cn1 (centres undefined),-9%
C=CCn1cc2c3c(cccc31)[C@H](CC(C)C)N[C@H](C(=O)NC1CCC1)C2,13µM*
COc1cc2c(cc1OC)C(COc1cc(C)cc(C)c1)N(C(=O)COc1ccccc1)CC2 (centres undefined),5µM*
CCN(CC)C1CCN(C(=O)c2cc(OC)ccc2OC2CCN(C(=O)C3CC3)CC2)C1 (centres undefined),2%
CCOC(=O)N1CCc2c(sc3c2c(=O)n(-c2ccc(Cl)cc2)c(=O)n3CC(C)C)C1,17%
Cc1nc(CN2CCOc3cc([S+](=O)([O-])Nc4ccccc4)ccc3C2)cs1,i
COc1cc(CN2CCC(C)(c3noc(C4CCOCC4)n3)CC2)ccc1OC(C)C,-19%
O=C(c1ccccc1F)N1CCCN(c2nc3ncccc3o2)CC1,i
Cc1ccc(NC(=O)Cn2cc(C(=O)c3ccccc3)c3ccccc32)c(C)c1,7%
CC(=O)N1CCN(c2nc3c(s2)CC(C(=O)NC2CCCCC2)CC3)CC1 (centres undefined),i
COc1ccc(C(=O)N2CCC(N3Cc4cnc(C)n4C3=O)CC2)cc1,10%
CCOc1ccccc1N1CCN(Cc2ccc(=O)n(CC)c2)CC1,-7%
SMILES,Pf Dd2 inh
CCCCN(CCCC)CCNC(=O)c1cn(CC)c2ccc(S(=O)(=O)N(C)C3CCCCC3)cc2c1=O,-18%
CCN1CCN(c2cc(C)c3cc(NC(=O)c4cccc(Cl)c4)ccc3n2)CC1,1.6µM*
CC(C)Oc1ccc(CN2CCC(CO)(CN3CCCC3)CC2)cc1Cl,13µM*
CCc1ccccc1NC(=O)Cn1c(=O)n(Cc2ccccc2)c(=O)c2c(C)c(C(=O)N(C)C)sc21,4.5µM*
CC(=O)Nc1ccc(NC(=O)c2ccc3c(c2)CCN3S(=O)(=O)c2ccc(Cl)cc2)cc1,i
CNC(=O)CCn1ncc2cc(OCc3ccccc3-c3c(Cl)cccc3OC)ccc21,4µM*
Cc1[nH]ncc1CNC(=O)CCC[C@@H]1[C@H]2CCCN3CCC[C@@H](CN1Cc1cccnc1)[C@@H]23,i
CCOC(=O)c1cnc2c(ccc3ccccc32)c1Nc1ccccc1O,11µM*
CCn1nc(C)c(CCNC(=O)c2cccc(C3CCNC3)c2)c1C (centres undefined),4%
Cc1noc(-c2ccc(OC3CN(C(=O)NCC(C)C)C3)cc2)n1,85%[5.79 µM]
COc1ccc(CN2C[C@H]3CN(Cc4ccc(Cl)cc4)CCN3C2=O)cc1,11%[44.1 µM]
Cc1noc2c(NCCc3ccccn3)cc(-c3ccc(Cl)cc3)nc12,0%[44.1 µM]
CC(C)C[C@@H]1N[C@H](C(=O)NCc2ccccc2)Cc2c[nH]c3cccc1c23,i
CCOc1ccc(-c2nnc(SCC(=O)c3ccc(Br)cc3)n2-c2ccccc2)cc1,i
O=[S+]1([O-])NCC2(CCN(Cc3ccccn3)C2)Nc2ccccc21 (centres undefined),i
COc1ccc2[nH]c(C[C@@H]3C[C@@H](C(C)C)[C@H](CNC(=O)c4cccnc4)C=C3C)nc2n1,11µM*
COc1ccc2[nH]c3c(c2c1)CCNC31CCN(C(=O)c2cccnc2)CC1,-12%
COc1ccc(-c2noc(CC3CCN(C(=O)c4ccc(OC)nc4OC)CC3)n2)cc1,-16%
OCC1(CN2CCCC2)CCN(Cc2cnn(-c3ccccc3)c2)CC1,i
O=c1cc(-c2ccccn2)oc2c(NCc3ccccc3)nccc12,-14%[44.1 µM]
CCOc1ccc(CCNC(=O)c2ccc(-n3c(C)cc4c3CCCC4)cc2)cc1OCC,7.9µM*
COc1ccc(CN2CCCC3(C2)NC(=O)c2ccccc2O3)cc1 (centres undefined),i
CC(C)=CCC1(CO)CCCN(Cc2cc(=O)n3cc(C)sc3n2)C1 (centres undefined),-18%
Cc1ncccc1C(=O)N1CCC(N2C(=O)C3(CCCC3)C2c2ccccc2)CC1 (centres undefined),i

# Screening data deposited in PubChem BioAssay by National Center for Advancing Translational Sciences (NCATS).
